Shown are actives, neighbours in structure and some others; about 21% of the full set was active somewhere.
Pf growth 96h – inhibits malaria parasite growth, 96 h. P. falciparum luciferase reporter growth, 96 h. Potency, µM (titrated, usually from 28.7 µM), actives largely listed as inhibitors. 320,000 compounds, 6.9% hits. AID 504834
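96 h incubation, 37 C, 5% CO2, of luciferase-reporter P. falciparum-infected RBCs (2% hematocrit, 0.05% parasitemia final) with test compounds; endpoint luminescence.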
Cycloheximide cs – counter-screen for Shiga toxin inhibitors: cycloheximide protein synthesis inhibition; cell reporter, cycloheximide protein synthesis inhibition counterscreen; max response, %; 300,000 compounds, 12% hits; in the data active = max response mostly above about 13%, no sharp cut-off; inactive = mostly below about 14%; note: read at 38.3 µM for the half of the compounds with a filed dose
NS1 function inh – influenza NS1 inhibition. AID 2326. Potency, µM (top dose mostly 46.1 µM). 270,000 compounds, 0.4% hits; calls by dose curve; note: actives are rising curves; nearly all actives have a fitted effect of over 50% in size
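Read-out: OD600 growth recovery of NS1-expressing budding yeast. Cells grown overnight at 30C in -URA glucose medium, washed, resuspended and diluted 1:100 in 2% galactose assay medium, pH 6.0. Same strain lacking NS1 served as positive control.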
Pf growth 48h – P. falciparum growth inhibition at 48 hours (one generation); P. falciparum luciferase growth in erythrocytes, 48 h; Potency, µM (titrated, usually from 28.7 µM), most hits filed as inhibitors; 310,000 compounds, 5.9% hits
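In quantitative HTS format, infected erythrocytes bearing luciferase-reporter parasites were treated for a single generation at 37 C. Luminescence after adding detection reagent served as the growth measure.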
Shiga inhibitor – inhibitors of Shiga toxin in Vero cells; Vero cells, Shiga toxin protein synthesis inhibition reporter; inhibition, % at 38.7 µM; 290,000 compounds, 9.2% hits; in the data active = inhibition mostly above about 28%, no sharp cut-off; inactive = mostly below about 43%
Numbers stand for hits; . = inactive; ? = inconclusive; / = not tested or not shown; [ ] = dose if it differs, or a comment. Unless noted, calls come from the whole dose curve; as a rule, active = well fitted inhibition curve with a large enough effect; inconclusive = small, poorly fitted or top-dose-only effect, or another doubt; inactive = no such curve, though single readings can be large or run the other way.

SMILES | Pf growth 96h | Cycloheximide cs | NS1 function inh | Pf growth 48h | Shiga inhibitor
COc1ccc(NC(=S)N(CCCN2CCC(C)CC2)Cc2cccs2)cc1 | 5.9µM | . | / | . | .
O=[As](O)(O)c1ccc(N=Nc2ccc(O)cc2)cc1 | 2.94µM | . | . | ? | .
COCC(=O)NC1CCN(S(=O)(=O)c2cccc(C(C)=O)c2)CC1 | ? | . | . | . | .
CCOCCCn1c(C)nc2c(c1=O)c1nc3ccccc3nc1n2-c1ccc(C)cc1 | ? | . | . | . | .
COc1cccc(N/C(SCc2ccccc2C)=C(/C#N)C(=O)NCc2cccs2)c1 | 2.08µM | . | . | ? | .
O=C(CSc1nnc(-c2ccc(Cl)cc2)n1Cc1ccco1)Nc1ccc2c(c1)OCCO2 | ? | . | . | ? | .
Nn1c(SCc2ccc(F)cc2)nnc1-c1cccnc1 | . | . | . | . | .
Clc1nc2c(-c3ccccc3)nnn2c2ccccc12 | . | 24 | . | . | .
O=P(c1ccccc1)(c1ccccc1)C(c1ccccn1)P(=O)(c1ccccc1)c1ccccc1 | 9.28µM | . | . | ? | .
Cc1ccc2nc(N(CCN(C)C)C(=O)c3ccc4ccccc4c3)sc2c1 | . | . | . | . | .
O=[N+]([O-])c1ccc(C(O)CN2CCN(C/C=C/c3ccccc3)CC2)cc1 (configuration not stated) | 4.15µM | . | . | 7.38µM | .
COc1ccc(CNCCc2c[nH]c3ccccc23)c(OC)c1C | 2.9µM | . | . | ? | .
Cc1ccc(N/C=C(\C#N)c2ccc(OCCCF)cc2)cc1 | / | . | . | . | .
O=C(CCS(=O)(=O)c1ccc(Cl)cc1)Nc1ccc(N2CCOCC2)cc1 | . | . | . | . | .
CCOC(=O)c1c(C)[nH]c(NC(=O)NNC(=O)c2ccccc2Cl)c1C | . | / | / | . | /
Cc1cc(-n2c(C)cc(C(=O)COc3ccc(F)c(F)c3)c2C)no1 | . | / | / | . | /
O=C1c2ccccc2C(=O)C1c1ccnc2ccccc12 | . | 38 | . | . | 93
CCOc1ccc(C2C(C#N)=C(N)Oc3c2c(=O)oc2ccccc32)cc1 (configuration not stated) | ? | . | . | . | .
CC(=O)c1ccccc1NS(=O)(=O)c1ccccc1Cl | . | . | . | . | .
Cc1cccc(N2C(=O)CC(SC(=Nc3ccccc3)Nc3ccccc3)C2=O)c1 (configuration not stated) | ? | . | . | ? | .
Cc1c(OCC(F)(F)F)ccnc1CSc1nc2ccccc2[nH]1 | ? | 54 | . | ? | 132
CCc1ccc(N2CC(C(=O)OCC(=O)Nc3ccc(C(C)=O)cc3)CC2=O)cc1 (configuration not stated) | . | / | / | . | /
CCCCCCCC[n+]1cccc(C(=O)N(CC)CC)c1 | 8.28µM | . | . | ? | .
Cn1cc([N+](=O)[O-])c(C(=O)Nc2ccc(-c3nc4ccccc4o3)cc2)n1 | . | 39 | . | . | 69
CC1(C)Cc2c(cnn2-c2ccc(F)cc2)C(NC(=O)c2ccco2)C1 (configuration not stated) | . | . | . | . | 22.4
SMILES | Pf growth 96h | Cycloheximide cs | NS1 function inh | Pf growth 48h | Shiga inhibitor
CS(=O)(=O)c1ccc2nc(NC(=O)c3ccccc3)sc2c1 | . | 28 | . | . | 39
O=C(NCCCN1CCCC1=O)c1ccc(Cl)c(NS(=O)(=O)c2ccc(F)cc2)c1 | ? | . | . | . | .
CCOc1ccc(OCC)c(NC(=O)CCCN2C(=S)NC(C)(C)CC2C)c1 (configuration not stated) | . | . | . | ? | .
CN(C)CCNC(=S)Nc1ccc(Cl)cc1 | . | . | . | . | .
COc1ccc(-c2[nH]c(-c3ccc(SC)cc3)nc2SCC(=O)Nc2nccs2)cc1 | ? | . | . | ? | .
COc1ccc(N=c2cc(-c3ccc(OC)cc3)oc3ccccc23)cc1 | . | . | . | ? | .
c1ccc(-c2ccc(-c3[nH]ncc3CN3CCC(N4CCSCC4)CC3)cc2)cc1 | . | 7.3 | . | . | 48.4
COc1ccccc1/C=C/C(=O)c1ccc(Cl)cc1 | ? | 42 | . | ? | 83
CC[C@H]1OC(=O)[C@H](C)[C@@H](O[C@H]2C[C@@](C)(OC)[C@@H](O)[C@H](C)O2)[C@H](C)[C@@H](O[C@@H]2O[C@H](C)C[C@H](N(C)C)[C@H]2O)[C@](C)(O)C[C@@H](C)C(=O)[C@H](C)[C@@H](O)[C@]1(C)O | ? | . | . | . | .
O=C(C1CCCN(c2ncnc3c2nc2n3CCCCC2)C1)N1CCCCC1 (configuration not stated) | . | . | . | ? | .
Oc1c(Br)cc(Br)cc1/C=N/N1CCN(Cc2ccccc2)CC1 | . | . | . | . | .
COc1ccc(/C=N/NC(=O)c2ccc[nH]2)cc1 | . | 29 | . | .[0.00184 µM] | 77
Cc1ccc(-c2csc(NC(=O)COc3ccc(N(C)S(=O)(=O)c4ccc(C)cc4)cc3)n2)cc1 | ? | . | . | ? | .
COC(F)(F)C(Cl)Cl | . | / | / | . | /
COc1ccc(NC(=O)CC(C)NCCCN2CCCC2=O)cc1 (configuration not stated) | . | . | . | . | .
Nc1nc2c(c(=O)[nH]1)CN(Cc1ccccc1)CC2 | . | / | / | . | /
O=C(NC(Cc1ccccc1)c1ccc2c(c1)OCCCO2)c1ccccc1 (configuration not stated) | . | . | . | / | .
COc1ccccc1-n1c(N)c(C(N)=O)sc1=S | . | . | . | . | .
O=C(O)C1=NOC(CNc2ncc(C(F)(F)F)cc2Cl)C1 (configuration not stated) | . | . | . | . | .
Cc1nnc(SCC(=O)Nc2ccc3c(c2)OCCO3)n1N | / | . | . | . | .
CCCS(=O)(=O)c1nnnn1-c1cccc(OC)c1 | . | . | . | ? | .
COc1cc(C)c(CNCCc2c[nH]c3ccccc23)cc1C | . | . | . | ? | .
Brc1ccc(Oc2ccc(Br)cc2Br)c(Br)c1 | . | / | / | . | /
COC(=O)Nc1ccc(S(=O)(=O)NCc2ccccn2)cc1 | ? | . | / | . | .
O=C(NNC(=O)C1CCCCC1)C(=O)NC1CCCCC1 | . | . | . | . | .
SMILES | Pf growth 96h | Cycloheximide cs | NS1 function inh | Pf growth 48h | Shiga inhibitor
CCOC(=O)Cc1csc(NC(=O)CSc2ncnc3c2cnn3-c2ccccc2Cl)n1 | / | . | . | 7.38µM | .
Cc1ccc(NC(=O)CSc2nnc(C3CC3)n2CC2CCCO2)c(C)c1 (configuration not stated) | . | . | . | . | .
COc1ccc(C2N(C(C)=O)CCCN2S(=O)(=O)c2ccc(C)cc2)cc1 (configuration not stated) | . | . | . | ? | .
COc1ccc(/C=N/N=C2/SCC(=O)N2Cc2ccccc2)cc1 | . | 47.3 | . | . | 85.6
Cn1nc(C(=O)Nc2cccnc2)c2ccccc2c1=O | / | . | . | . | .
COc1cc(C(=O)NNC2=CC(=O)CC(C)(C)C2)cc(OC)c1OC | . | . | . | . | .
CCc1c(C(=O)Nc2ccccc2C(N)=O)csc1C | . | 31 | . | . | .
COc1ccc(C(=O)O/N=C(\N)c2cccc(C)c2)cc1OC | ? | 36.0 | . | . | 45.1
CC(=O)OCC(=O)c1ccc2ccn(C(C)=O)c2c1 | 10.4µM | 25.1 | . | . | .

Bioassay records deposited in PubChem BioAssay by National Center for Advancing Translational Sciences (NCATS).
